NLRP3 yeast inh: NALP3 inflammasome inhibitors in reconstituted yeast, primary screen, luminescence, uHTS | Yeast reconstituted NLRP3/ASC/caspase-1, beta-gal luminescence, 24 h | inhibition, % at 10 µM | actives 0.39% (n = 330,000);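 active = inhibition of 50% or more; inactive = inhibition below 50%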
TIM10 inh: growth inhibitors of isogenic TIM10 control yeast, primary screen, counter-screen for tim10-1 yeast inhibitor project, luminescence, uHTS | S. cerevisiae TIM10 strain growth, BacTiter-Glo luminescence, 24 h | inhibition, % at 10 µM | actives 1.4% (n = 330,000) | AID 463195, 2010;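 active = inhibition of 40% or more at the single tested concentration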;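 also: wild-type TIM10 isogenic control strain grown at permissive 25 °C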
PfHsp90 set2: growth inhibition of PfHsp90-expressing yeast, primary screen, antimalarial PfHsp90 inhibitor project, S. cerevisiae, BacTiter-Glo luminescence, single point, set 2; BacTiter-Glo ATP, 48 h; yeast lacking PDR1 and PDR3 efflux regulators; inhibition, % at 9.4 µM; actives 0.32% (n = 310,000);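 active = every replicate shows inhibition above about 80%, whatever the replicate mean, limit read from the data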
tim23-1 inh: growth inhibitors of tim23-1 mutant yeast, primary screen, luminescence, uHTS | S. cerevisiae tim23-1 growth, BacTiter-Glo luminescence, 24 h | inhibition, % at 20 µM | actives 1.3% (n = 330,000);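 active = growth inhibition of the mutant yeast at or above 50%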;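 also: temperature-sensitive mutant grown at 25 °C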
tim10-1 inh: growth inhibitors of tim10-1 mutant yeast, primary screen, luminescence, uHTS; S. cerevisiae tim10-1 ts strain growth, BacTiter-Glo, 24 h; actives 2.2% (n = 330,000); AID 463190, 2010; inhibition, % at 20 µM;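 active = inhibition of at least 40%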;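 also: mutant grown at 25 °C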
tim10 confirm: growth inhibitors of wild-type TIM10 yeast, confirmation, counter-screen for tim10-1 synthetic lethality project, single concentration, luminescence, S. cerevisiae. S. cerevisiae tim10 strain growth, BacTiter-Glo luminescence, 24 h. AID 463215, 2010. shares compounds with TIM10 inh. actives 63% (n = 4,600). inhibition, % at 10 µM;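 active = inhibition of yeast growth at or above a set limit in either of two replicates at 10 µM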; also: this counterscreen used the strain with wild-type TIM10
Of the large screens only hits and unclear results are named; the others gave an inactive call (follow-up assays come after a bar, where shown). Compounds with a hit are over-represented: about 3.7% of the library has one in this group of screens.

ClCc1nc2ccccc2c2ccccc12	TIM10 inh 40.6 | tim10 confirm 37.5
O=C(NNC1=C(C(=O)C(F)(F)F)CCC1)c1cccc(Cl)c1	none
Cc1cc(C)c(C(=O)C(C)OC(=O)Cn2cnc3c2c(=O)n(C)c(=O)n3C)cc1C (stereo not drawn)	TIM10 inh 58.2 | tim10 confirm inactive
COC(=O)c1cc(S(=O)(=O)Nc2cccc(C)c2C)cn1C	TIM10 inh 84.2 | tim10 confirm inactive
O=C(Nc1ccc(Cl)c(Cl)c1)N1CCSC1c1ccco1 (stereo not drawn)	TIM10 inh 48.2 | tim10 confirm 30.9
CC(=O)OC(C(=O)NC1CCCCC1)c1ccc(Cl)cc1 (stereo not drawn)	none
COc1ccc(N2C(=O)CC(c3ccc([N+](=O)[O-])cc3)C2=O)cc1 (stereo not drawn)	none
COc1ccc(C2/C=C\CC(NS(=O)(=O)c3ccc(C)cc3)CC(=O)N2Cc2ccccc2F)cc1 (stereo not drawn)	none (no result: NLRP3 yeast inh)
C[C@H](NC(=O)c1nc[nH]c1C(=O)N1CCN(c2ccccc2)CC1)c1ccccc1	none
S=C(NCc1ccc(Cl)cc1)Nc1ccccc1	TIM10 inh 42 | tim10 confirm inactive
COc1ccc(NC(=O)CN(C)C(=O)C(Sc2ccccc2)c2ccccc2)cc1 (stereo not drawn)	none
CCOc1ccc(OCC)c(NC(=O)c2[nH]c(C)c(C(C)=O)c2C)c1	none
O=C(Nc1cccc(Cl)c1)c1cc(S(=O)(=O)NCCc2ccc(Cl)cc2)ccc1F	TIM10 inh 41.0 | tim10 confirm 51.5
Fc1ccc(CNC(=S)Nc2ccc(Cl)cc2)cc1	none
CCc1ccccc1NC(=O)c1ccc([N+](=O)[O-])s1	TIM10 inh 49.9 | tim10 confirm 43.0
CCOc1ccc(NC(=S)Nc2cc(OC)c(Cl)cc2OC)cc1	TIM10 inh 40 | tim10 confirm inactive
CCOc1cc2[nH]c(=S)n(CCCC(=O)NCc3ccccn3)c(=O)c2cc1OCC	none
CCCC(=O)Nc1cccc(-c2nc3ccccc3o2)c1	TIM10 inh 47.4 | tim10 confirm inactive
Cc1[nH][nH]c(=O)c1C(c1ccc(-c2cccc(C(=O)O)c2)o1)c1c(C)[nH][nH]c1=O	none
COc1ccc(NC(=O)CCNC(=O)Cn2ccc3ccccc3c2=O)cc1Cl	none
CCOC(=O)C1(CC2CC2)CCN(Cc2cnc(-c3ccc(OC)cc3)nc2)CC1	none
CCC(C)(C)NC(=O)CN(Cc1ccc(F)cc1)C(=O)CCC(=O)Nc1ccccn1	none
COc1ccc2nc(NC(C)=O)sc2c1	none
COCCN(Cc1ccccc1)C(=S)Nc1ccc(Cl)cc1	TIM10 inh 41.1 | tim10 confirm 40.5
CCc1cc(-c2[nH]ncc2-c2ccc(OC)cc2)c(O)cc1O	none
C=CCSc1nnc2c(n1)[nH]c1c(C)cccc12	TIM10 inh 47 | tim10 confirm 37
Cc1ccc(-c2cc(C(=O)N3CCCCC3)c3ccccc3n2)cc1C	none
CC1CCN(Cc2nnc(-c3cccc(Br)c3)o2)CC1	none
COc1ccc(CCNC(=O)CCNC(=O)N2CC(=O)Nc3ccccc32)cc1OC	none
CCCCNC(=S)N/N=C/c1sccc1C	TIM10 inh 59 | tim10 confirm 47
Cc1ccc2cc3cc(C(=O)NCCCN4CCCC4)oc3nc2c1	TIM10 inh 45 | tim10 confirm inactive
COc1ccccc1N(C)S(=O)(=O)c1ccc(C(=O)NCCc2ccc(F)cc2)cc1	TIM10 inh 45.7 | tim10 confirm 50.8
COc1ccc(C(=O)Nc2ccc3c(c2)nc(CCNC(C)=O)n3C)cc1	none
Cc1[nH]n(-c2ccccc2)c(=O)c1C(c1ccc(C(=O)O)cc1)c1c(C)[nH]n(-c2ccccc2)c1=O	none
O=C(NCC(=O)N(c1ccccc1)C(C(=O)NC1CCCC1)c1cccnc1)c1cccs1 (stereo not drawn)	none
c1ccc(Oc2ccc(-c3ccn[nH]3)cc2)cc1	none
S=C(Nc1ccc(Oc2ccccc2)cc1)NC1CCCCC1	TIM10 inh 40 | tim10 confirm 41
O=C(O/N=C1/CCCc2occc21)c1ccc(Cl)cc1Cl	TIM10 inh 44 | tim10 confirm 38
Cc1ccc(NC(=O)CN(C)C(=O)COC(=O)COc2ccc(C#N)cc2)cc1	none
CCCn1c(=O)c2c(nc3n2CCCN3CCc2ccc(OC)c(OC)c2)n(C)c1=O	none
C=CCNc1nc(N)c([N+](=O)[O-])c(Nc2ccccc2OC)n1	TIM10 inh 40.9 | tim10 confirm 69.2
O=C(NCCc1ccc(F)cc1)c1ccc(S(=O)(=O)N2CCCC2)cc1	none
Cc1ccc(C)c(NC(=S)NCc2ccc3c(c2)OCO3)c1	TIM10 inh 40.8 | tim10 confirm inactive
COc1ccc(OC)c2[nH]c(=O)c(CCNC(=O)c3ccc(Br)o3)cc12	TIM10 inh 47.2 | tim10 confirm inactive
Cc1nc(Nc2ccc3c(c2)OCCO3)c2oc3ccccc3c2n1	TIM10 inh 40.4 | tim10 confirm inactive
O=C(CCS(=O)(=O)c1ccccc1)Nc1ncc([N+](=O)[O-])s1	TIM10 inh 40.9 | tim10 confirm 33.3
CCn1c(CNc2cccc(Cl)c2)nnc1SCc1ccccc1	TIM10 inh 41 | tim10 confirm 49
COc1ccc(CNc2ccc(S(N)(=O)=O)cc2)cc1	none
Cc1noc(C)c1COc1ccc(C(=O)OCc2nnc(-c3ccc(Cl)cc3)o2)cc1	TIM10 inh 43 | tim10 confirm 37
Cc1ccc2oc(C(=O)Nc3cc(C)on3)c(C)c2c1	none
N#CC1=C(N)Oc2n[nH]c(-c3cccs3)c2C1c1cccs1 (stereo not drawn)	TIM10 inh 46 | tim10 confirm inactive
CCN(Cc1ccccc1)S(=O)(=O)c1c(C)[nH]c(C)c1C(=O)N1CCCC1	TIM10 inh 53 | tim10 confirm inactive
CC1CCc2sc(C(=O)NNS(=O)(=O)c3ccc(F)c(F)c3F)cc2C1 (stereo not drawn)	none (no result: PfHsp90 set2)
COc1ccc(OC)c(C(=O)c2coc3ccc(OC(C)=O)cc23)c1	none
CCOC(=O)c1cnc(-n2nc(C)cc2C)nc1NCc1ccccc1	TIM10 inh 43.5 | tim10 confirm 38.7

Screens deposited in PubChem by several laboratories.
